This passage reports Potency, activity change, negative = thiol reactive and activity, negative = inhibition results from PubChem BioAssay (NCATS).

Results filed as inconclusive are left out. Where a call stands in place of a potency, no number is given. Active and inactive are the calls of the source. The call rests on the fitted dose curve; in most records, active means well fitted curve in the direction sought with a large enough effect; inconclusive means small, poorly fitted or top-dose-only effect, or another doubt; inactive means no such curve, though single readings can be large; an effect the other way counts as inactive or inconclusive.

Test system in one test: not listed separately
As to the kind of experiment: Primary fluorescence-based thiol-reactive (MSTI) qHTS assay for identification of artifact compounds. (AID 1845221). Further: nearly all actives have a fitted effect of over 65% in size. Further: potency means the concentration at half of the fitted maximal effect.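 On activity change, negative = thiol reactive: thiol-reactive compounds lower the probe fluorescence signal.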 The conditions noted are these: MSTI thiol-reactivity probe, 1 h; series mostly up to 53.8 µM. Summed up:
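Compounds were incubated 1 h at room temperature in the dark with the MSTI probe (4 uM) in PBS pH 7.4, 2% DMSO. Signals were normalized between Acetyl-MSTI and MSTI.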
Background: Quantitative high-throughput screening tests each substance at several concentrations.
As for `OCc1ccccc1O[C@@H]1O[C@H](CO)[C@@H](O)[C@H](O)[C@H]1O`, the Potency is 23.8 µM (active). On to `O=C(O)C[C@H](O)C[C@H](O)/C=C/c1c(C2CC2)nc2ccccc2c1-c1ccc(F)cc1`, for which the Potency result was “inactive”. Still for that read-out and setting: for `C=C1[C@H]2CC[C@]3(O)[C@@](CC[C@@H]4[C@](C)(C(=O)O)CCC[C@]43C)(C2)[C@H]1OC(=O)/C(C)=C\C` the value was “inactive”. Turning to `CCN[C@@H]1C[C@H](N)[C@@H](O[C@H]2OC(CN)=CC[C@H]2N)[C@H](O)[C@H]1O[C@H]1OC[C@](C)(O)[C@H](NC)[C@H]1O`, the Potency result is “inactive”. The same measure, in the same setting: for `OC[C@H]1O[C@@H](OCCc2ccc(O)cc2)[C@H](O)[C@@H](O)[C@@H]1O` the value was 11.9 µM (active); for `C=C1CC2C3(C)C(OC(C)=O)CC(=O)OC(C)(C)C3C(O)C(OC(C)=O)C2(C)C2C(=O)OC(C)C(=O)C12C` (stereo not given), “inactive”.

Consider `C[C@@H]1O[C@@H](O[C@H]2[C@H](OC(=O)C34CCC5(C)C(=CCC6C7(C)CC(O)C(O[C@@H]8O[C@H](C(=O)O)[C@@H](O)[C@H](O)[C@H]8O)C(C)(C(=O)O)C7CCC65C)C3CC(C)(C)CC4O)O[C@H](C)[C@@H](O)[C@@H]2O)[C@H](O)[C@@H](O[C@@H]2OC[C@](O)(CO)[C@H]2O[C@@H]2O[C@H](CO)[C@@H](O)[C@H](O)[C@H]2O)[C@H]1O` (stereo not given in full), for which the activity change, negative = thiol reactive was 44.4% [at 11.5 µM] (inactive). Take `CC12CCC3c4ccc(O)cc4CCC3C1CCC2OC1OC(C(=O)O)C(O)C(O)C1O` (stereo not given): the Potency entry is “inactive”.

In the case of `C[C@@H]1C(=O)O[C@H]2[C@H]1CC[C@@]1(C)C(=O)C=C[C@](C)(O)[C@H]21`, the Potency was 21.2 µM (active).

For `Cc1onc(-c2ccccc2)c1C(=O)N[C@@H]1C(=O)N2[C@@H]1SC(C)(C)[C@@H]2C(=O)O`, the Potency result is “inactive”.

The next test has as its system Nanoluciferase (engineered Oplophorus gracilirostris luciferase). The test can be described thus: Primary Nanoluciferase (NLuc) qHTS assay for identification of artifact compounds. (AID 1845222). The conditions noted are these: NLuc-conditioned medium, Nano-Glo luminescence, 5 min; series mostly up to 54.1 µM. The method in brief: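 Compounds are pinned into diluted (1:55) conditioned medium of NLuc-expressing S16 cells and held 15 min at room temperature protected from light. Nano-Glo substrate follows, and luminescence is read 5 min later.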
On to `CC(=O)O[C@@H]1[C@H]2[C@@H](OC(=O)c3ccccc3)[C@@H](C)C[C@]2(O)[C@H](OC(C)=O)[C@@]2(C)[C@@H]3CC(C)(C)C(=O)[C@]3(OC(C)=O)C[C@@]12C`, for which the Potency entry was “inactive”. The same measure, in the same setting: for `CC(=O)OCC1=C[C@H](O)[C@@H]2C(C(=O)O)=CO[C@@H](O[C@@H]3O[C@H](CO)[C@@H](O)[C@H](O)[C@H]3O)[C@H]12` the value was “inactive”; for `COc1ccc(C(O[C@@H]2O[C@H](CO)[C@@H](O)[C@H](O)[C@H]2O)C(CO)Oc2ccc(/C=C/CO)cc2OC)cc1O` (stereo not given in full), “inactive”; for `O=S(=O)(Nc1ccc(C(O)(C(F)(F)F)C(F)(F)F)cc1)c1cccs1`, “inactive”. `CC1(C)CCCC2(C)C1C(O)C=C(CO)C2(O)C(=O)O` (stereo not given): the Potency entry is “inactive”. The same measure, in the same setting: the entry for `COc1cc(CCc2ccccc2)c(C(=O)O)c2c1CC(C(C)(C)O)O2` (stereo not given) is “inactive”; for `Cc1coc2c1CC1OC1(C)CCC1OC1(C)C2` (stereo not given) it is “inactive”; for `COc1cc2c(cc1OC)CN(C(=O)[C@@H](NCc1ccncc1)C(C)(C)C)CC2` it is “inactive”.

Turning to `O=C(C1CC1)N1CC[C@@H](Cc2n[nH]c(=O)n2-c2ccc(-c3ccc4occc4c3)cc2)C1`, the Potency result is “inactive”. In the case of `CCC[C@@H]1C[C@@H](C(=O)N[C@H](C(C)Cl)[C@H]2O[C@H](SC)[C@H](O)[C@@H](O)[C@H]2O)N(C)C1` (stereo not given in full), the Potency entry was “inactive”. On the same count and under the same terms, for `C=CC(C)(CC/C=C(\C)CC/C=C(\C)CC(O)/C=C(\C)C(=O)O)O[C@@H]1O[C@H](CO)[C@@H](O)[C@H](O)[C@H]1O[C@@H]1O[C@H](CO)[C@@H](O)[C@H](O)[C@H]1O` (stereo not given in full) the value was “inactive”. Still for that read-out and setting: the entry for `CCC(NC(=O)CC(NC(=O)C(CO)NC(=O)C(CC)NC(=O)c1ccc[nH]1)c1ccccc1)C(=O)O` (stereo not given) is “inactive”; for `C=C1CCC2(OC1)OC1CC3C4CC=C5CC(O)CC(O[C@@H]6OC[C@@H](O)[C@H](O)[C@H]6O)C5(C)C4CCC3(C)C1(O)C2C` (stereo not given in full) it is “inactive”. On the same count and under the same terms, the entry for `C[C@]12CC[C@@H]3c4ccc(O[C@@H]5O[C@H](C(=O)O)[C@@H](O)[C@H](O)[C@H]5O)cc4CC[C@H]3[C@@H]1CCC2=O` is “inactive”.

Consider `C=C1CC[C@H]2[C@@](C)(CCC[C@@]2(C)C(=O)O)[C@@H]1CCC(C)CCO` (stereo not given in full), for which the Potency result is “inactive”. For `C=CC1(C)CC2=CCC3C(C)(C(=O)O)CCCC3(C)C2CC1OC(C)=O` (stereo not given), the Potency entry was “inactive”. As for `Nc1ncnc2c1ncn2[C@H]1CCCO1`, the Potency entry is “inactive”. With `CC(C)(O)CNc1nc(Nc2ccnc(C(F)(F)F)c2)nc(-c2cccc(C(F)(F)F)n2)n1`, the Potency entry is “inactive”. The same measure, in the same setting: for `CC1(C)CC[C@]2(C(=O)O[C@@H]3O[C@H](CO)[C@@H](O)[C@H](O)[C@H]3O)CC[C@]3(C)C(=CCC4[C@@]5(C)C[C@@H](O)[C@H](O)C(CO)(CO)C5CC[C@]43C)C2[C@@H]1O` (stereo not given in full) the value was “inactive”. Still for that read-out and setting: for `C=CC1(C)C=C2C(=O)CC3C(C)(C)CCCC3(C(=O)O)C2(O)CC1` (stereo not given) the value was “inactive”.

On to `O=C(NN1CCCCC1)c1nn(-c2ccc(Cl)cc2Cl)c(-c2ccc(C#Cc3ccc(C(F)(F)F)cc3)s2)c1CNS(=O)(=O)N1CCCC1`, for which the Potency entry is “inactive”. On the same count and under the same terms, for `O=C1N(CC2CCCCN2)CCN1c1ccccc1` (stereo not given) the value was “inactive”; for `COc1cc([C@H]2OC[C@@H]3[C@@H](c4ccc(O[C@@H]5O[C@H](CO)[C@@H](O)[C@H](O)[C@H]5O)c(OC)c4)OC[C@]23O)ccc1O`, “inactive”. Still for that read-out and setting: the entry for `CC(C)(O)C1CC=C(C(=O)OCC2OC(Oc3c(O)cc(C(=O)O)cc3O)C(O)C(O)C2O)CC1` (stereo not given) is “inactive”; for `O=C(CCCCc1ccc2ccccc2c1)C(F)(F)F` it is “inactive”. `C=CC(C)(O)CC/C=C(/C)C(=O)OC1C(OC2OCC(OC3OC(CO)C(O)C(O)C3O)C(OC3OCC(O)C(OC4OC(C)C(O)C(O)C4O)C3O)C2O)COC(OC(=O)C23CCC(C)(C)CC2C2=CCC4C5(C)CCC(OC6OC(CO)C(OC7OC(CO)C(O)C(OC8OCC(O)C(O)C8O)C7O)C(O)C6O)C(C)(C)C5CCC4(C)C2(C)CC3O)C1O` (stereo not given): the activity, negative = inhibition was 2.49% [at 6.45 µM] (inactive). `Cc1cccc(-c2[nH]c(CNc3ccccc3F)nc2-c2ccc3ncnn3c2)n1`: the Potency entry is “inactive”. Still for that read-out and setting: for `CNC(=O)O[C@H]1COc2ccc(N3CCN(C4COC4)CC3)cc2[C@@H]1NC(=O)c1ccc(F)cc1` the value was “inactive”. Same read-out and setting: for `COc1cc(C(=O)OC[C@H]2O[C@H](O[C@@]3(CO)O[C@@H](CO)[C@H](O)[C@H]3O)[C@H](O)[C@@H](O)[C@@H]2O)ccc1O` the value was “inactive”; for `C[C@]12CCC(=O)C=C1[C@@H](O)C[C@@H]1[C@@H]2[C@@H](O)C[C@@]2(C)[C@H]1CC[C@]2(O)C(=O)CO`, “inactive”. On the same count and under the same terms, for `OCc1ccccc1O[C@@H]1O[C@H](CO)[C@@H](O)[C@H](O)[C@H]1O` the value was “inactive”; for `O=C(O)C[C@H](O)C[C@H](O)/C=C/c1c(C2CC2)nc2ccccc2c1-c1ccc(F)cc1`, “inactive”. For the compound `C=C1[C@H]2CC[C@]3(O)[C@@](CC[C@@H]4[C@](C)(C(=O)O)CCC[C@]43C)(C2)[C@H]1OC(=O)/C(C)=C\C`, the Potency entry was “inactive”. As to `CCN[C@@H]1C[C@H](N)[C@@H](O[C@H]2OC(CN)=CC[C@H]2N)[C@H](O)[C@H]1O[C@H]1OC[C@](C)(O)[C@H](NC)[C@H]1O`, the Potency entry is “inactive”. The same measure, in the same setting: for `OC[C@H]1O[C@@H](OCCc2ccc(O)cc2)[C@H](O)[C@@H](O)[C@@H]1O` the value was “inactive”; for `C=C1CC2C3(C)C(OC(C)=O)CC(=O)OC(C)(C)C3C(O)C(OC(C)=O)C2(C)C2C(=O)OC(C)C(=O)C12C` (stereo not given), “inactive”.

`C[C@@H]1O[C@@H](O[C@H]2[C@H](OC(=O)C34CCC5(C)C(=CCC6C7(C)CC(O)C(O[C@@H]8O[C@H](C(=O)O)[C@@H](O)[C@H](O)[C@H]8O)C(C)(C(=O)O)C7CCC65C)C3CC(C)(C)CC4O)O[C@H](C)[C@@H](O)[C@@H]2O)[C@H](O)[C@@H](O[C@@H]2OC[C@](O)(CO)[C@H]2O[C@@H]2O[C@H](CO)[C@@H](O)[C@H](O)[C@H]2O)[C@H]1O` (stereo not given in full): the activity, negative = inhibition is 0% [at 11.6 µM] (inactive).

Regarding `CC12CCC3c4ccc(O)cc4CCC3C1CCC2OC1OC(C(=O)O)C(O)C(O)C1O` (stereo not given), the Potency entry was “inactive”.

Regarding `C[C@@H]1C(=O)O[C@H]2[C@H]1CC[C@@]1(C)C(=O)C=C[C@](C)(O)[C@H]21`, the Potency entry was “inactive”.

Take `Cc1onc(-c2ccccc2)c1C(=O)N[C@@H]1C(=O)N2[C@@H]1SC(C)(C)[C@@H]2C(=O)O`: the Potency result is “inactive”.
